This is part of a sample that, as a whole, favours compounds with a hit. Of some 79,000 tested, about 15% had one in any assay. A number with no mark means an inactive call. The source made the active and inactive calls. Rule as the data show it: active = growth inhibition above about 70%; inactive = the rest.
Legend:
[1] = NCI Yeast Anticancer Drug Screen. Data for the rad52 strain (AID 147);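 also: 0% = growth of vehicle-treated control cultures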; conditions: S. cerevisiae rad52 mutant growth inhibition, hits give high values
Outline: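 Screen used a yeast mutant impaired in DNA repair. After compound exposure, growth was measured. Values reflect inhibition compared with vehicle-treated cells.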

[2] = NCI Yeast Anticancer Drug Screen. Data for the wt1 strain (AID 149);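 also: 0% = growth of vehicle-treated wt1 cultures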; conditions: S. cerevisiae wt1 strain (SPY 50644) growth inhibition, hits give high values
Outline: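 wt1 strain grown with compound or vehicle; inhibition taken from the growth difference.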

[3] = NCI Yeast Anticancer Drug Screen. Data for the rad50EPP+ strain (AID 151);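 also: 0% = growth of vehicle-treated control cultures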; conditions: S. cerevisiae rad50 mutant strain, hits give high values
Outline: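 Exposing the rad50EPP+ strain to each compound, growth was compared with vehicle-only cultures to give inhibition.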

[4] = NCI Yeast Anticancer Drug Screen. Data for the mgt1 strain (AID 153); conditions: S. cerevisiae mgt1 mutant growth inhibition, hits give high values
Outline: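 Genetically defined yeast (mgt1) treated with compound; inhibition of growth expressed against vehicle-treated controls.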

[5] = NCI Yeast Anticancer Drug Screen. Data for the rad50 strain (AID 155);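 also: 0% = growth of vehicle-only cultures of the same strain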; conditions: S. cerevisiae rad50 strain growth inhibition, hits give high values
Outline: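 DNA repair mutant yeast, compound exposure, growth read-out; inhibition is taken relative to vehicle.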

[6] = NCI Yeast Anticancer Drug Screen. Data for the mec2-1 strain (AID 157); conditions: S. cerevisiae mec2-1 strain, hits give high values
Outline: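 Readout is yeast growth inhibition, normalised to vehicle-treated controls, in the mec2-1 strain exposed to compound.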

[7] = NCI Yeast Anticancer Drug Screen. Data for the rad14 strain (AID 159);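 also: 0% = growth of vehicle-treated control cultures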; conditions: S. cerevisiae rad14 strain growth inhibition, hits give high values
Outline: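 DNA repair-defective yeast, compound-exposed; % growth inhibition derived by comparison with vehicle-treated controls.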

[8] = NCI Yeast Anticancer Drug Screen. Data for the sgs1 mgt1 strain (AID 161);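 also: 0% = growth of cultures given vehicle only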; conditions: S. cerevisiae sgs1 mgt1 strain, hits give high values
Outline: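 Growth of a repair-deficient yeast mutant was monitored after compound treatment and expressed as inhibition relative to vehicle-treated cultures.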

[9] = NCI Yeast Anticancer Drug Screen. Data for the CLN2oe strain (AID 163);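 also: 0% = growth of vehicle-only control cultures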; conditions: S. cerevisiae CLN2oe strain, hits give high values
Outline: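 Values reflect how much compound exposure reduced yeast growth, referenced to vehicle-exposed cells. Assay organism is a strain with a defined genetic change affecting cell-cycle control.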

[10] = NCI Yeast Anticancer Drug Screen. Data for the cln2 rad14 strain (AID 165);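 also: 0% = growth equal to vehicle treated cultures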; conditions: S. cerevisiae cln2 rad14 strain, hits give high values
Outline: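 Relative to vehicle controls, growth inhibition of compound-treated cln2 rad14 yeast was recorded.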

[11] = NCI Yeast Anticancer Drug Screen. Data for the wt2 strain (AID 169);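 also: 0% = growth of vehicle-treated yeast cultures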; conditions: S. cerevisiae wt2 strain growth inhibition, hits give high values
Outline: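 Values express reduction in yeast growth under compound treatment, referenced to vehicle-treated cells.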

[12] = NCI Yeast Anticancer Drug Screen. Data for the mlh1 strain (AID 171);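 also: 0% = growth of vehicle-treated control cultures of the same strain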; conditions: S. cerevisiae mlh1 strain growth inhibition, hits give high values
Outline: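 Steps: expose the defined-mutant yeast strain to compound; expose a parallel culture to vehicle; measure growth; express compound effect as inhibition relative to the vehicle culture.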

[13] = NCI Yeast Anticancer Drug Screen. Data for the sgs1 strain (AID 173);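 also: 0% = growth of vehicle-only control cultures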; conditions: S. cerevisiae sgs1 mutant, hits give high values
Outline: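 Treat defined-mutant yeast with compound; measure growth; calculate inhibition relative to vehicle-treated cells.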

[14] = NCI Yeast Anticancer Drug Screen. Data for the mlh1 rad18 strain (AID 175); conditions: S. cerevisiae mlh1 rad18 strain growth inhibition, hits give high values
Outline: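 Test agents were incubated with a yeast strain of defined genotype (DNA damage repair defect). Inhibition of growth was derived by comparison with vehicle-exposed cultures.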

[15] = NCI Yeast Anticancer Drug Screen. Data for the rad18 strain (AID 177); conditions: S. cerevisiae rad18 mutant growth inhibition, hits give high values
Outline: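 A genetically defined yeast mutant impaired in DNA damage repair was treated with test compounds, then its growth was measured against cultures receiving vehicle alone.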

[16] = at 5.0 µM (retest, dose inferred, filed as 0.5)
[17] = at 50.0 µM (retest, dose inferred, filed as 5.0)

Question: Which results are given for `COc1cccc2c1C(=O)c1c(O)c3c(c(O)c1C2=O)C[C@@](O)(C(C)=O)C[C@@H]3OC1CC(N)C(OC2CC(O)C(O)C(C)O2)C(C)O1` (stereo not given in full)?
Answer: growth inhibition ([1]; at 1.2 µM): 16%; growth inhibition ([1]; at 3.7 µM): 12%; growth inhibition ([1]; at 11.0 µM): 15%; growth inhibition ([1]; at 33.0 µM): 27%; growth inhibition ([1]; at 100.0 µM): 59%; growth inhibition ([2]; at 1.2 µM): -26%; growth inhibition ([2]; at 3.7 µM): -25%; growth inhibition ([2]; at 11.0 µM): -7%; growth inhibition ([2]; at 33.0 µM): -15%; growth inhibition ([2]; at 100.0 µM): -2%; growth inhibition ([3]; at 1.2 µM): 11%; growth inhibition ([3]; at 3.7 µM): 8%; growth inhibition ([3]; at 11.0 µM): 10%; growth inhibition ([3]; at 33.0 µM): 18%; growth inhibition ([3]; at 100.0 µM): 38%; growth inhibition ([4]; at 1.2 µM): -22%; growth inhibition ([4]; at 3.7 µM): -22%; growth inhibition ([4]; at 11.0 µM): -18%; growth inhibition ([4]; at 33.0 µM): -14%; growth inhibition ([4]; at 100.0 µM): -17%; growth inhibition ([5]; at 1.2 µM): 1%; growth inhibition ([5]; at 3.7 µM): 10%; growth inhibition [5, 16]: 36%; growth inhibition ([5]; at 11.0 µM): 17%; growth inhibition ([5]; at 33.0 µM): 28%; growth inhibition [5, 17]: 83% (active); growth inhibition ([5]; at 50.0 µM): 76.8% (active); growth inhibition ([5]; at 100.0 µM): 59%; growth inhibition ([6]; at 1.2 µM): -25%; growth inhibition ([6]; at 3.7 µM): -20%; growth inhibition [6, 16]: 5%; growth inhibition ([6]; at 11.0 µM): -24%; growth inhibition ([6]; at 33.0 µM): -17%; growth inhibition [6, 17]: 33%; growth inhibition ([6]; at 50.0 µM): 49.1%; growth inhibition ([6]; at 100.0 µM): -8%; growth inhibition ([7]; at 1.2 µM): -10%; growth inhibition ([7]; at 3.7 µM): -11%; growth inhibition ([7]; at 11.0 µM): -9%; growth inhibition ([7]; at 33.0 µM): -1%; growth inhibition ([7]; at 100.0 µM): 15%; growth inhibition [8, 16]: 14%; growth inhibition [8, 17]: 44%; growth inhibition ([8]; at 50.0 µM): 39.8%; growth inhibition ([9]; at 1.2 µM): -14%; growth inhibition ([9]; at 3.7 µM): -10%; growth inhibition ([9]; at 11.0 µM): -12%; growth inhibition ([9]; at 33.0 µM): -6%; growth inhibition ([9]; at 100.0 µM): 6%; growth inhibition [10, 16]: 19%; growth inhibition [10, 17]: 78% (active); growth inhibition ([10]; at 50.0 µM): 57.8%; growth inhibition ([11]; at 1.2 µM): -57%; growth inhibition ([11]; at 3.7 µM): -65%; growth inhibition ([11]; at 11.0 µM): -54%; growth inhibition ([11]; at 33.0 µM): -28%; growth inhibition ([11]; at 100.0 µM): 2%; growth inhibition ([12]; at 1.2 µM): -25%; growth inhibition ([12]; at 3.7 µM): -15%; growth inhibition ([12]; at 11.0 µM): -17%; growth inhibition ([12]; at 33.0 µM): -6%; growth inhibition ([12]; at 100.0 µM): -3%; growth inhibition ([13]; at 1.2 µM): -2%; growth inhibition ([13]; at 3.7 µM): -4%; growth inhibition ([13]; at 11.0 µM): -11%; growth inhibition ([13]; at 33.0 µM): -8%; growth inhibition ([13]; at 100.0 µM): 0%; growth inhibition [14, 16]: 18%; growth inhibition [14, 17]: 48%; growth inhibition ([14]; at 50.0 µM): 51.3%; growth inhibition ([15]; at 1.2 µM): -8%; growth inhibition ([15]; at 3.7 µM): -17%; growth inhibition ([15]; at 11.0 µM): -32%; growth inhibition ([15]; at 33.0 µM): -21%; growth inhibition ([15]; at 100.0 µM): -2%

Question: With `COc1cc(C2c3cc4c(cc3[C@@H](Nc3ccc(N)cc3)C3COC(=O)[C@H]23)OCO4)cc(OC)c1O` (stereo not given in full) as the compound, how does the growth inhibition ([1]; at 1.2 µM) read?
Answer: 92% (active)

Question: What about the growth inhibition ([1]; at 3.7 µM) of the same compound?
Answer: 92% (active)

Question: What about the growth inhibition ([1]; at 11.0 µM) of the same compound?
Answer: 95% (active)

Question: What about the growth inhibition ([1]; at 33.0 µM) of the same compound?
Answer: 92% (active)

Question: And the growth inhibition ([1]; at 100.0 µM)?
Answer: 87% (active)

Question: What about the growth inhibition ([2]; at 1.2 µM) of the same compound?
Answer: -35%

Question: What about the growth inhibition ([2]; at 3.7 µM) of the same compound?
Answer: 64%

Question: And the growth inhibition ([2]; at 11.0 µM)?
Answer: 95% (active)

Question: And the growth inhibition ([2]; at 33.0 µM)?
Answer: 94% (active)

Question: What about the growth inhibition ([2]; at 100.0 µM) of the same compound?
Answer: 88% (active)

Question: What about the growth inhibition ([3]; at 1.2 µM) of the same compound?
Answer: -2%

Question: What about the growth inhibition ([3]; at 3.7 µM) of the same compound?
Answer: 12%

Question: What about the growth inhibition ([3]; at 11.0 µM) of the same compound?
Answer: 63%

Question: And the growth inhibition ([3]; at 33.0 µM)?
Answer: 85% (active)

Question: And the growth inhibition ([3]; at 100.0 µM)?
Answer: 89% (active)

Question: And the growth inhibition ([4]; at 1.2 µM)?
Answer: -16%

Question: And the growth inhibition ([4]; at 3.7 µM)?
Answer: 66%

Question: And the growth inhibition ([4]; at 11.0 µM)?
Answer: 94% (active)

Question: What about the growth inhibition ([4]; at 33.0 µM) of the same compound?
Answer: 95% (active)

Question: What about the growth inhibition ([4]; at 100.0 µM) of the same compound?
Answer: 90% (active)

Question: And the growth inhibition ([5]; at 1.2 µM)?
Answer: 91% (active)

Question: And the growth inhibition ([5]; at 3.7 µM)?
Answer: 95% (active)

Question: And the growth inhibition [5, 16]?
Answer: 92% (active)

Question: And the growth inhibition ([5]; at 11.0 µM)?
Answer: 95% (active)

Question: What about the growth inhibition ([5]; at 33.0 µM) of the same compound?
Answer: 94% (active)

Question: And the growth inhibition [5, 17]?
Answer: 95% (active)

Question: And the growth inhibition ([5]; at 50.0 µM)?
Answer: 82.8% (active)

Question: And the growth inhibition ([5]; at 100.0 µM)?
Answer: 88% (active)

Question: And the growth inhibition ([6]; at 1.2 µM)?
Answer: 14%

Question: What about the growth inhibition ([6]; at 3.7 µM) of the same compound?
Answer: 89% (active)

— PubChem BioAssay (NCI)
